Some test systems named below: NCI-H23 lung; NCI-H226 lung; NCI-H322M lung; HOP-62 NSCLC; NCI-H460 lung; HOP-92 NSCLC; NCI-H522 lung; A549/ATCC NSCLC; 786-0 renal; COLO 205 colon.
What all share (assay): NCI-60 one-dose screen, 48 h (100 = growth as untreated, 0 = no growth, -100 = all killed)
Holding throughout (conditions): 10 µM unless noted

The structures appear in SMILES notation. This is part of a sample that, as a whole, favours compounds with a hit. Of some 83,000 tested, about 20% had one in any assay.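 Compound tested at a single concentration for 48 hours in 96-well plates; a percent growth value below 10 was scored as active.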 A number with no mark means an inactive call. Activity calls are given as the source filed them.

The text below walks through data of PubChem BioAssay (NCI).

Take `CN(C)c1ccc(-c2ccc3c(c2)c(-c2ccccc2)nc(=O)n3C)cn1`: the growth is 71% with NCI-H23 lung; 77.2% with NCI-H226 lung; 60.9% with NCI-H322M lung; 36.8% in the assay with HOP-62 NSCLC; 19.7% with NCI-H460 lung; -45.4% (active) in the assay on HOP-92 NSCLC. The growth in the assay on NCI-H522 lung was 7.96% (active); with A549/ATCC NSCLC, 45.8%; in the assay on 786-0 renal, 26.2%; in the assay on COLO 205 colon, 28.1%.
Consider `CCCCNC(=O)Oc1ccc(/C(=C(/C)Cc2ccc(OC)cc2)c2ccc(OCCN3CCCCC3)cc2)cc1`, for which the growth with NCI-H23 lung was 81.6%; in the assay on NCI-H226 lung, 90.5%; in the assay on NCI-H322M lung, 92%; in the assay on HOP-62 NSCLC it was 84.1%; in the assay with NCI-H460 lung, 33.6%; in the assay on HOP-92 NSCLC, 63.4%. In addition, the growth in the assay on NCI-H522 lung is 81.2%; with A549/ATCC NSCLC, 61%; in the assay on 786-0 renal, 66.7%; in the assay with COLO 205 colon, 34.9%.
As to `O=C(CN1CCN(c2cc3c(cc2F)c(=O)c(C(=O)O)cn3C2CC2)CC1)N/N=C/c1ccco1`, the growth in the assay with NCI-H23 lung was 104%; in the assay on NCI-H226 lung it was 94.1%; with NCI-H322M lung, 95%; with HOP-62 NSCLC, 82.8%; in the assay on NCI-H460 lung, 105%; with HOP-92 NSCLC, 87.9%. Also, the growth with NCI-H522 lung was 93.5%; with A549/ATCC NSCLC it was 90.6%; in the assay on 786-0 renal, 96.4%; in the assay on COLO 205 colon it was 102%.
For `CCOC(=O)C(Cc1ccc(OC)cc1)C(=O)OCC`, the growth in the assay on NCI-H23 lung was 17.6%; in the assay with NCI-H226 lung, 65.9%; in the assay with NCI-H322M lung it was 36.3%; in the assay on HOP-62 NSCLC, 52.8%; in the assay on NCI-H460 lung it was 30.4%; with HOP-92 NSCLC it was -1.28% (active). The growth was 25% in the assay on NCI-H522 lung, 51.7% with A549/ATCC NSCLC, 39.3% in the assay with 786-0 renal and 71.6% in the assay with COLO 205 colon.
As to `O=C(C1CCCCC1)[C@@H]1[C@]2(C(=O)NC3CCCCC32)[C@@H]2CCCN2[C@@]12C(=O)NC1CCC(Cl)CC12` (stereo not given in full), the growth with NCI-H23 lung was -81.4% [100 µM] (active); in the assay with NCI-H226 lung, -55.1% [100 µM] (active); in the assay on NCI-H322M lung, -95.1% [100 µM] (active); in the assay with HOP-62 NSCLC it was -73.2% [100 µM] (active); in the assay with NCI-H460 lung, -77.2% [100 µM] (active); in the assay with HOP-92 NSCLC it was -89.9% [100 µM] (active). Moreover, the growth with NCI-H522 lung was -81.7% [100 µM] (active); with A549/ATCC NSCLC, -82.9% [100 µM] (active); in the assay with 786-0 renal, -80.8% [100 µM] (active); in the assay with COLO 205 colon it was -80.8% [100 µM] (active).
For the compound `Cc1ccc(-c2nc(SCc3nc4cc(Cl)c(Cl)cc4[nH]3)[nH]c(=O)c2C#N)cc1`, the growth in the assay with NCI-H23 lung was 99.2%; with NCI-H226 lung, 103%; in the assay with NCI-H322M lung, 101%; in the assay with HOP-62 NSCLC it was 91.9%; in the assay with NCI-H460 lung, 112%; in the assay on HOP-92 NSCLC, 104%. The growth is 89.1% in the assay with NCI-H522 lung, 93.1% in the assay on A549/ATCC NSCLC, 94.5% with 786-0 renal and 107% with COLO 205 colon.
Consider `Cc1nc2c(c(=O)[nH]1)C(c1ccccc1)c1ccc3ccccc3c1O2` (stereo not given), for which the growth in the assay with NCI-H23 lung was 50.4%; in the assay with NCI-H226 lung it was 62.5%; in the assay on NCI-H322M lung, 59.1%; with HOP-62 NSCLC, 20.2%; in the assay with NCI-H460 lung, 20.5%; in the assay with HOP-92 NSCLC it was 24.7%. Besides, the growth in the assay on NCI-H522 lung was -31.4% (active); with A549/ATCC NSCLC it was 40.2%; in the assay with 786-0 renal, 25%; in the assay on COLO 205 colon, 72.9%.
Take `O=C1/C(=C/c2ccccn2)NC(=S)N1c1ccccc1Cl`: the growth with NCI-H23 lung is 56.4%; in the assay on NCI-H226 lung it was 78.3%; with NCI-H322M lung it was 66.7%; with HOP-62 NSCLC, 38.9%; in the assay with NCI-H460 lung, 31.2%; in the assay on HOP-92 NSCLC, 102%. For the same compound, the growth was 58.1% with NCI-H522 lung, 51% with A549/ATCC NSCLC, 31.8% with 786-0 renal and 66.4% in the assay with COLO 205 colon.
`Cn1cc(-c2csc(-c3cn(CCCN4CCOCC4)c4ccccc34)n2)c2cccnc21`: the growth was 88.3% in the assay on NCI-H23 lung; 75.7% with NCI-H226 lung; 95.6% in the assay on NCI-H322M lung; 97.4% in the assay with HOP-62 NSCLC; 88.5% with NCI-H460 lung; 67.7% with HOP-92 NSCLC. The growth was 67.9% in the assay with NCI-H522 lung, 79.3% in the assay with A549/ATCC NSCLC, 74.4% in the assay with 786-0 renal and 73.9% in the assay with COLO 205 colon.
For the compound `N#C/C(=C\c1ccc([N+](=O)[O-])cc1)n1nnc2cc(F)c(F)cc21`, the growth in the assay on NCI-H23 lung was 34.6%; with NCI-H226 lung, -1.27% (active); in the assay with NCI-H322M lung, 72.5%; in the assay on HOP-62 NSCLC, 63.9%; in the assay with NCI-H460 lung, 11.7%; in the assay with HOP-92 NSCLC, 9.03% (active). Further, the growth in the assay on NCI-H522 lung was 36.9%; in the assay on A549/ATCC NSCLC, 64.5%; in the assay with 786-0 renal, -58.4% (active); with COLO 205 colon it was 19.9%.
For the compound `O=C1/C(=C\c2ccccn2)c2ccccc2N1c1c(Cl)cccc1Cl`, the growth with NCI-H23 lung was 13%; in the assay with NCI-H226 lung, 25.2%; in the assay on NCI-H322M lung it was 61.4%; in the assay with HOP-62 NSCLC, 23.3%; in the assay with NCI-H460 lung, -29.3% (active); in the assay on HOP-92 NSCLC it was -7.93% (active). Also, the growth in the assay with NCI-H522 lung is 36.8%; in the assay with A549/ATCC NSCLC, 50.3%; in the assay with 786-0 renal, -81.4% (active); in the assay with COLO 205 colon, -16.1% (active).
In the case of `CCSc1oc(C)nc1[P+](c1ccccc1)(c1ccccc1)c1ccccc1`, the growth with NCI-H23 lung is 20.6%; in the assay on NCI-H226 lung, 57.9%; in the assay on NCI-H322M lung it was 77%; in the assay on HOP-62 NSCLC, 21.3%; in the assay on NCI-H460 lung, 16.8%; with HOP-92 NSCLC it was 25.3%. Also, the growth was 24.8% in the assay on NCI-H522 lung, 23.2% in the assay on A549/ATCC NSCLC, 56.6% with 786-0 renal and -7.48% (active) in the assay with COLO 205 colon.
